Compound activity deposited in PubChem BioAssay by several laboratories.
MazEF act = increases E. coli MazEF RNase cleavage of RNA; P0AE70; FAM/BHQ RNA-DNA oligo cleavage fluorescence, 5 h; activation, % at 20 µM; 0.32% of 350,000 active; AID 504720; in the data active = activation above about 50%
Target sequence (P0AE70 whole entry, looked up): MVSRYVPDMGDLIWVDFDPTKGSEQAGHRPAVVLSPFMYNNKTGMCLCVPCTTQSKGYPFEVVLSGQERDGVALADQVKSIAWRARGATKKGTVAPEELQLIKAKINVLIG
UGM FP inh = Mtb UDP-galactopyranose mutase inhibition. purified UGM, fluorescence polarization probe displacement. 0.06% of 320,000 active. inhibition, % at 10 µM; in the data active = inhibition above about 10%, passing the limit was not always enough; inconclusive = no clear call, values can overlap the other calls
Target sequence (P9WIQ1 whole entry, looked up): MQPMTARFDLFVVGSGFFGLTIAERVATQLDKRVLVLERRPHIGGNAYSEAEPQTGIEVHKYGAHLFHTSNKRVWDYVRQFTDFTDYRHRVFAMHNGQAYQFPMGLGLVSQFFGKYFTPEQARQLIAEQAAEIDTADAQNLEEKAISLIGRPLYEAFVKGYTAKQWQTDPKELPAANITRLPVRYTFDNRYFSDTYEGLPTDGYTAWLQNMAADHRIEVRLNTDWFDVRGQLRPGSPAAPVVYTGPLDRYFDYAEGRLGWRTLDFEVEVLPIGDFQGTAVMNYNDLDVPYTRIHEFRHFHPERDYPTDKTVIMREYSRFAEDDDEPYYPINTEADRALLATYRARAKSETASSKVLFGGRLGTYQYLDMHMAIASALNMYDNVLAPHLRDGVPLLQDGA
Mtb betalactam = beta-lactam sensitization of Mtb H37Rv; 0.27% of 330,000 active; inhibition, % at 25 µM; M. tuberculosis H37Rv growth with meropenem, percent inhibition; call rule not given here;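 also: growth measured after seven days incubation then overnight dye step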
BH1578 lux ind = induces V. cholerae light production without autoinducers. 0.16% of 350,000 active. V. cholerae BH1578 lux reporter, luminescence, 6 h. AID 588436. activation, % at 18.7 µM; in the data active = activation mostly above about 9.7%, no sharp cut-off; inconclusive = no clear call, values can overlap the other calls; inactive = mostly below about 3.7%
FadD28 binding = M. tuberculosis FadD28 bisubstrate binding inhibition. FadD28 bisubstrate probe binding, fluorescence polarization. inhibition, % at 12.5 µM. 0.22% of 360,000 active; in the data active = inhibition above about 8.5%, passing the limit was not always enough; inconclusive = no clear call, values can overlap the other calls
Rv3671c inh = inhibitors of M. tuberculosis serine protease Rv3671c; P9WHR9; inhibition, % at 5.96 µM; 0.048% of 320,000 active; AID 2606; in the data active = inhibition above about 38%;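 also: extracellular domain of Rv3671c used as enzyme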
Numbers stand for hits; - = inactive; ? = inconclusive; . = no result given; + = active, no number. An excerpt weighted towards active compounds, which were near 0.74% of everything screened.

SMILES	MazEF act	UGM FP inh	Mtb betalactam	BH1578 lux ind	FadD28 binding	Rv3671c inh
O=C(CSc1nnc(SCc2ccc(Cl)cc2)s1)N/N=C/c1c[nH]c2ccccc12	64	-	-	-	-	-
CCn1c(C)cc(/C=C2\NC(=O)N(CC(=O)Nc3cccc(C)c3)C2=O)c1C	-	-	-	-	10.3	-
CCOC(=O)C1Nc2ccc(C(=O)O)cc2C2C=CCC12 (stereo not given)	-	-	-	-	21	-
CC1(C)OC1COc1c2ccoc2cc2oc(=O)ccc12 (stereo not given)	-	-	-	-	-	-
CC(C)N(Cc1nc(-c2ccc(Cl)cc2)no1)C(=O)C12CC3CC(CC(C3)C1)C2	-	-	-	-	-	-
CC[C@]12c3[nH]c4ccc(Cl)cc4c3CCN1C(=O)[C@@H](CC(=O)NCCCN(C)C)C[C@@H]2C(=O)N1CCN(C(=O)C2CC2)CC1	-	.	.	-	-	.
Cc1cc(C(=O)OCC(=O)Nc2ccc(F)c(F)c2F)c(C)o1	-	-	-	-	-	-
CCCCCCNC(=O)C(C#N)c1nc2ccccc2nc1N1CCCC1 (stereo not given)	370	-	-	-	-	-
CCOC(=O)C1=CN(Cc2cccc(F)c2)S(=O)(=O)N(C)C1c1ccccc1 (stereo not given)	-	.	.	-	-	.
Nc1ccc2ccc3cccc[n+]3c2c1	-	63	-	-	-	-
CCN1CCN(Cc2ccc(NC(=O)c3cc(NC(=O)c4cc(-c5ccc(OC)cc5)n[nH]4)cc(OC)c3)cc2C(F)(F)F)CC1	-	-	-	-	67	-
Oc1ccc(Cl)cc1C1=Nc2ccccc2N=C(c2ccco2)C1	113	-	-	-	-	-
COc1ccc(/C=C2/NC(=O)N(CC(=O)Nc3cccc(C)c3)C2=O)cc1O	-	-	-	-	18.1	-
Cc1ccc(S(=O)(=O)Oc2ccccc2/C=N/Nc2ccc(C(=O)O)cc2)cc1	-	-	-	-	9.1	-
COc1ccccc1N(C)S(=O)(=O)c1ccc(C(=O)Nc2cccc(S(=O)(=O)N3CCOCC3)c2)cc1	-	.	.	-	-	.
O=Nc1c(O)ccc2cc(S(=O)(=O)O)ccc12	-	.	.	-	-	.
CCOCCC(=O)Nc1cc(Cl)ccc1OC	-	-	-	-	-	-
O=C(Nc1nccs1)c1ccc(-c2ccc([N+](=O)[O-])cc2)o1	-	20	-	-	-	-
O=C(O)CC/C(=C\c1ccc2c(c1)OCO2)c1nc2ccccc2s1	60	-	-	-	-	-
CCOc1ccccc1N1CCN(C(=O)CSc2ccc3c(c2)OCCO3)CC1	-	-	-	-	-	-
Cc1cn([C@H]2C[C@H](O)[C@@H](CNCc3ccc(Oc4cc(-n5cccn5)ncn4)cc3)O2)c(=O)[nH]c1=O	-	.	.	-	-	.
CC1(C(=O)NCc2ccccc2)Cc2c(-c3ccc4c(c3)OCO4)ccnc2O1 (stereo not given)	.	.	.	-	-	.
CCC(=O)N1CCC(C)(C(=O)Nc2ccc3c(c2)OCCO3)C1 (stereo not given)	.	.	.	-	-	.
COc1ccc(Cl)cc1C(=O)Nn1c(-c2cccs2)nc2ccccc2c1=O	-	-	-	-	12	-
CC(CCC(C)C(C)(C)C)[C@@H]1CC[C@H]2C3C[C@H](OS(O)(=S)=S)[C@H]4C[C@H](OS(O)(=S)=S)[C@@H](OS(O)(=S)=S)C[C@]4(C)[C@H]3CC[C@]12C (stereo not given in full) (tested in a mixture with another compound)	-	-	-	-	65.1	-
SMILES	MazEF act	UGM FP inh	Mtb betalactam	BH1578 lux ind	FadD28 binding	Rv3671c inh
COc1cc(C(c2c(C(=O)O)[nH]c3ccccc23)c2c(C(=O)O)[nH]c3ccccc23)ccc1OCc1ccccc1	-	-	-	-	32.2	-
O=C1NC(=O)N(Cc2ccccc2)C(=O)/C1=C\c1ccco1	-	-	-	-	28.2	-
CCCC1Nc2ccc(C(=O)O)cc2C2C=CCC12 (stereo not given)	-	-	-	-	30	-
COc1cccc(/C=N/n2c(-c3ccco3)nc3ccccc3c2=O)c1OC	-	10.6	-	-	-	-
O=C(O)c1ccc2c(c1)C1C=CCC1C(c1ccncc1)N2 (stereo not given)	-	-	-	-	-	-
COc1ccc(NC(=O)NS(=O)(=O)c2ccc(C)cc2)cn1	-	67	-	-	-	.
Cc1oc(/N=C/c2ccccc2)c(C#N)c1C	-	-	-	-	-	.
COc1ccc(N/N=C(/C(C)=O)N2CCCc3ccccc32)cc1	-	-	-	-	-	-
O=C(OCc1cn([C@H]2CN(CC3CCCCC3)[C@@H](c3ccc(Cl)cc3)C[C@@H]2O)nn1)c1ccccc1	-	.	.	-	-	.
COc1cc(/C=N/NC(=O)c2cccnc2)ccc1OC(=O)c1ccc2c(c1)OCO2	72	-	-	-	-	-
CCN(CC)C(=O)c1ccc2c(c1)C1C=CCC1C(C(=O)O)N2 (stereo not given)	-	-	-	-	12	.
CN(C)c1ccc2cc(S(=O)(=O)O)cc(O)c2c1	-	.	.	-	19.3	.
CCCN(CCC)c1nc(N)c(C#N)c(CC#N)c1C#N	133.7	-	-	-	-	-
Cc1ccc(C#N)c(SCc2cc3c(cc2Cl)OCO3)n1	59	-	-	-	-	-
Cc1cccc(NC(=O)CN2C(=O)N/C(=C\c3ccc(-c4cccc(C(=O)O)c4)o3)C2=O)c1	-	-	-	-	42.7	-
CCc1nc(SCC(=O)Nc2cc(OC)ccc2OC)c2c(C)c(C)sc2n1	-	-	-	-	-	-
CN=c1scc(-c2ccccc2F)n1/N=C/c1ccc[nH]1	-	-	-	-	-	-
CCCNC(=O)c1onc(CS(=O)(=O)c2cc(C)cc(C)c2)c1C(=O)NCCC	-	-	-	-	-	-
CCCCN(C(=O)NCCCCCCNC(=O)N(CCCC)C1CCS(=O)(=O)C1)C1CCS(=O)(=O)C1 (stereo not given)	-	-	-	-	-	-
COC(=O)C1=C(C)N(C)C(C)=C(C(=O)OC)C1c1ccccn1	94	-	-	-	-	-
COc1cc(NCCCCC(C)N)c2nccc(C)c2c1 (stereo not given)	-	.	.	-	-	.
O=C(O)c1cccc(-n2cccc2/C=C/[N+](=O)[O-])c1	-	-	-	-	13.0	-
O=C(O)CC1Cc2ccccc2C1C(=O)O (stereo not given)	-	.	.	.	-	.
C#CCn1c(=NC(=O)c2sc3ccccc3c2Cl)sc2cc(S(N)(=O)=O)ccc21	63	-	-	-	-	-
O=c1oc(/C=C/c2ccco2)nc2sc3c(c12)CCC3	141	-	-	-	-	-
SMILES	MazEF act	UGM FP inh	Mtb betalactam	BH1578 lux ind	FadD28 binding	Rv3671c inh
CN1N=C2c3ccccc3CCC2C1c1ccc(Cl)cc1 (stereo not given)	-	-	-	-	-	-
O=C(Nn1c(COc2ccccc2)nc2ccccc2c1=O)C(Cl)(Cl)Cl	-	-	-	-	-	.
Cc1cc(=O)oc2cc(OCC(=O)Nc3ccccc3C(N)=O)c(Cl)cc12	-	-	-	-	-	-
CC(=O)c1sc(NC(=O)CS(=O)(=O)c2ccc(F)cc2)nc1C	-	-	-	28.0	-	-
CCn1c(COc2ccc(C)cc2)nnc1SCC(=O)Nc1cc(OC)ccc1OC	-	-	-	29	-	-
COc1cc(C(C)=O)ccc1Oc1ncnc2c1cnn2-c1ccccc1	60.2	-	-	-	-	-
O=c1c2ccccc2nc(/C=C/c2ccccc2)n1-c1ccc(O)cc1	-	-	-	-	-	-
O=C(Nc1cccc(F)c1)C1CCCN(S(=O)(=O)c2ccccc2)C1 (stereo not given)	-	-	-	-	-	-
CCCc1cc(=O)oc2c(C)c3occ(C)c3cc12	-	-	-	23.2	-	-
